NOMO-1 viab – NOMO-1 AML cell viability reduction, primary screen, STK33 inhibitor project, CellTiter-Glo luminescence; NOMO-1 AML viability, 72 h; hit rate 7.5% among 37,000; AID 2330, 2010; inhibition, % (concentration not given with the values); in the data active = inhibition above about 80%
STK33 inh – STK33 kinase inhibitors, primary screen, biochemical, luminescence, ADP-Glo, MBP substrate; hit rate 0.44% among 27,000; inhibition, % at 12.5 µM; Serine/threonine-protein kinase 33 (Homo sapiens), Q9BYT3; AID 2322, 2010; in the data active = inhibition above about 20%
Target sequence (Q9BYT3 whole entry, looked up): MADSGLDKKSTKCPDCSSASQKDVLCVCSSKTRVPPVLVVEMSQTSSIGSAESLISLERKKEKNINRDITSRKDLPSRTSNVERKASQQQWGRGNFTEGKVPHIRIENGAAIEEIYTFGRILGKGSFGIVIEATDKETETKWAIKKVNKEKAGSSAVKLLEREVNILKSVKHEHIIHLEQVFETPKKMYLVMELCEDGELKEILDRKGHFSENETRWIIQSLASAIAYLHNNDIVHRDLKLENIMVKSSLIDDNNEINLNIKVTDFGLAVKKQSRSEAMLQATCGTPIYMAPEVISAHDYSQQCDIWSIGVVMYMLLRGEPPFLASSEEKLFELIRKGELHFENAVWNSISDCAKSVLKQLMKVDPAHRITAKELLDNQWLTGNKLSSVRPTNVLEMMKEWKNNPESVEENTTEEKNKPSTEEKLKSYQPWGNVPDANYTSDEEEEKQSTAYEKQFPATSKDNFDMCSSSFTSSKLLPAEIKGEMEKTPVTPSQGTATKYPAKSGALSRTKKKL
PD-1 reverse act – activators reversing PD-1 mediated T-cell inhibition, primary screen, luminescence, primary human CD4 T cells, PD-L1 beads; activation, % (test concentration not listed); CellTiter-Glo 96 h; 29,000 tested, under 10 active; AID 2316, 2010; call rule not given here;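 note: 0% = median vehicle wells and 100% = positive control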
Numbers without * were called inactive; / = no result shown. The entries come from a sample that favours hits as a whole.

SMILES	NOMO-1 viab	STK33 inh	PD-1 reverse act
C=CCNC(=O)[C@@H]1[C@H]2C(=O)O[C@H](c3ccccc3)[C@H](c3ccccc3)N2[C@H](c2ccccc2OCCO)[C@@]12C(=O)Nc1ccc(C#CCCO)cc12	/	5	/
C[C@@H]1O[C@@H](Oc2cc(O)c3c(=O)c(-c4ccc(O)cc4)coc3c2)[C@H](O)[C@H](O)[C@H]1O	5	-3	1
CCN(CC)S(=O)(=O)c1cc(C(=O)Nc2ccccc2C)ccc1C	30	/	-1
Cc1ccc(NC(=O)CSc2nnc(-c3ccco3)n2-c2ccccc2)cc1Cl	29	1	-1
Cc1ccc(S(=O)(=O)N(C)C[C@@H]2Oc3ccc(NC(=O)Nc4ccc(C(F)(F)F)cc4)cc3CC(=O)N([C@H](C)CO)C[C@H]2C)cc1	66	7	2
C[C@@H]1CCCCO[C@H](CN(C)Cc2ccc(C(F)(F)F)cc2)[C@@H](C)CN([C@H](C)CO)C(=O)c2cc(NC(=O)c3ccncc3)ccc2O1	18	0	/
CCC1C(=O)O[C@]23C=C[C@@H]4C(C(=O)O)=CO[C@H](OC12)[C@@H]43 (some centres undefined)	46	-1	0
CS(=O)(=O)CS(=O)(=O)C1=C(N2CCOCC2)C2CCN1CC2	14	/	-1
O=C(Oc1cccc(OC(=O)c2ccccc2F)c1)c1ccccc1F	26	/	1
C[C@H]1CN([C@@H](C)CO)C(=O)Cc2cc(NC(=O)CCCCCC(=O)Nc3ccccc3N)ccc2O[C@@H]1CN(C)Cc1ccc(-c2ccccc2)cc1	140*	/	0
Cc1ccccc1OCC(=O)Nc1cc2nn(-c3ccccc3)nc2cc1Cl	-7	1	/
COc1ccc(NC(=O)Nc2cccc3c2O[C@@H](CN(C)Cc2ccc(Cl)c(Cl)c2)[C@@H](C)CN([C@@H](C)CO)C3=O)cc1	121*	/	-2
CC(C)=CCc1c(O)c(CC=C(C)C)c2c(c1O)C(=O)CC(c1ccc(O)cc1O)O2 (centres undefined)	116*	-4	-2
Cc1ccc(NS(=O)(=O)c2cccc(C(=O)Nc3ccccc3C(=O)O)c2)cc1	/	-2	/
CC1CCCC[C@H]2C(=O)C=C[C@H](O)[C@@H]2CC(=O)O1 (some centres undefined)	108*	7	-16
Cc1nn(C)c(C)c1CNC(=O)c1cc(-c2ccccc2Cl)nc2c(C)cccc12	22	-4	/
C=C(C)Cc1c(C)nc(-c2ccc(Cl)cc2)nc1OC(=S)N(CC)CC	59	/	-1
C[C@@H]1CN([C@H](C)CO)C(=O)c2cccc(NC(=O)Nc3cccc4ccccc34)c2O[C@@H]1CN(C)Cc1ccc(C(=O)O)cc1	6	/	2
COc1ccc(CN(C)C[C@@H]2Oc3c(NC(=O)Nc4ccc(F)cc4)cccc3C(=O)N([C@@H](C)CO)C[C@H]2C)cc1	110*	/	-5
C=C1CC[C@@H](O)[C@]2(C)C[C@H]3OC(=O)C(=C)[C@H]3CC12 (some centres undefined)	104*	3	-6
C[C@@H]1CCCCO[C@@H](CN(C)C)[C@@H](C)CN([C@H](C)CO)C(=O)c2cc(NC(=O)Nc3ccccc3)ccc2O1	108*	0	0
C[C@@H]1CN([C@@H](C)CO)C(=O)c2cc(NC(=O)NC3CCCCC3)ccc2O[C@H]1CN(C)Cc1ccc(C(=O)Nc2ccccc2N)cc1	28	/	-2
C[C@@H]1CCCCO[C@H](CN(C)Cc2ccncc2)[C@@H](C)CN([C@H](C)CO)C(=O)c2cc(NC(=O)Nc3ccc(F)cc3)ccc2O1	12	0	0
C[C@@H]1CN([C@@H](C)CO)C(=O)c2cc(NC(=O)Nc3ccc4c(c3)OCO4)ccc2O[C@H]1CN(C)Cc1ccc(Cl)c(Cl)c1	95*	1	-1
CCc1nc(SCC(=O)Nc2c(C)cc(C)cc2[N+](=O)[O-])n[nH]1	-17	-1	/
SMILES	NOMO-1 viab	STK33 inh	PD-1 reverse act
Cc1ccc(S(=O)(=O)N(C)C[C@H]2Oc3c(NC(=O)Nc4ccc(C(F)(F)F)cc4)cccc3C(=O)N([C@@H](C)CO)C[C@@H]2C)cc1	63	/	-1
CC1CC(=O)c2c(ccc3c2C(=O)c2c(O[C@@H]4O[C@@H](C)[C@H](O)[C@@H](O)[C@H]4O)cccc2C3=O)C1 (some centres undefined)	26	1	1
CCN(CC)c1ncc2c(NCc3ccccc3)nc(SCc3ccccc3)nc2n1	43	/	-2
O=C(O)CCS(=O)(=O)c1cccc2cccnc12	-25	-2	2
CC(C)N(Cc1nc(-c2ccc(Cl)cc2)no1)S(=O)(=O)c1ccc2ccccc2c1	15	-5	0
O=C(NCCCN1CCOCC1)C(=O)NC1CC1	19	-3	0
COc1ccc(S(=O)(=O)Nc2ccc3c(c2)CC(=O)N([C@@H](C)CO)C[C@H](C)[C@H](CN(C)Cc2ccc(C(=O)Nc4ccccc4N)cc2)O3)cc1	140*	/	-1
CCc1nc2sc(C)c(C)c2c(=O)n1N	22	0	4
N=C1S/C(=C/c2ccccc2)C(=O)N1c1nonc1N	28	13	-7
CN(CC(=O)Nc1ccccc1C#N)S(=O)(=O)c1ccccc1	0	-5	/
CC(Oc1ccc(C(=O)Nc2ccc(Cl)cc2)cc1)C(=O)Nc1ccc(Br)cc1 (centres undefined)	136*	3	-13
COc1ccc(NC(=O)Nc2ccc3c(c2)C(=O)N([C@H](C)CO)C[C@H](C)[C@H](CN(C)Cc2ccc(C(F)(F)F)cc2)OCCCC[C@@H](C)O3)cc1	122*	4	-3
CC(NC(=O)COc1ccccc1C(C)(C)C)c1ccccc1 (centres undefined)	115*	/	0
C[C@@H]1CN([C@@H](C)CO)C(=O)c2cc(NC(=O)Nc3ccc(C(F)(F)F)cc3)ccc2O[C@@H]1CN(C)Cc1ccccc1	119*	5	-2
CCNC(=O)c1ccc(Cl)s1	-11	/	1
CCOC(=O)c1nnn2c1nc(Sc1nnc(-c3ccncc3)n1C)c1ccccc12	117*	/	-5
COc1ccc(-c2cc3ccccc3oc2=O)cc1NC(=O)COc1ccc(Cl)cc1C	/	3	/
O=C(CC1(O)C(=O)N(Cc2ccccc2)c2ccccc21)c1cc2ccccc2oc1=O (centres undefined)	105*	4	0
COc1ccc(/C=C/C(=O)OC2CCCCC2)cc1	95*	/	0
N#C/C(=C\c1ccc(O)c(O)c1)C(=O)NCCCNC(=O)/C(C#N)=C/c1ccc(O)c(O)c1	31	16	-2
C[C@@H]1CN([C@H](C)CO)C(=O)c2cc(NS(=O)(=O)c3ccccc3)ccc2O[C@H]1CN(C)Cc1ccc(C(=O)Nc2ccccc2N)cc1	48	/	-3
CC(C)C[C@@H](/C=C/S(C)(=O)=O)NC(=O)[C@H](CC(C)C)NC(=O)[C@H](CC(C)C)NC(=O)OCc1ccccc1	98*	-1	-53
CC(C)(C)c1cc2oc3c(c2c(C=NCc2ccncc2)c1O)CCCC3	6	/	1
C[C@@H]1CN([C@H](C)CO)C(=O)Cc2cc(NC(=O)Nc3ccccc3)ccc2O[C@@H]1CN(C)Cc1ccc(Cl)c(Cl)c1	99*	1	-2
O=C(Nc1cccc(Cn2cccn2)c1)c1cc(-c2ccncc2)nc2ccc(Br)cc12	29	1	/
CCN(C(=O)CSc1nc2sc(C)c(C)c2c(=O)n1-c1ccccc1)c1ccccc1	43	4	/
Cc1noc(C)c1NC(=O)Nc1cccc2c1O[C@H](CN(C)Cc1ccccc1)[C@@H](C)CN([C@H](C)CO)C2=O	38	/	0
O=c1cc(CSc2ccccn2)c2ccc(O)cc2o1	20	3	-1
C[C@H](CO)N1C[C@H](C)[C@H](CN(C)Cc2ccc(-c3ccccc3)cc2)Oc2ccc(NC(=O)Nc3ccc(C(F)(F)F)cc3)cc2CC1=O	126*	5	-3

High-throughput results as filed in PubChem.
